{
  "source": "PubChem BioAssay (NCATS)",
  "note": "Records with an inconclusive call do not appear. Calls of active or inactive are those of the source. Unless noted, calls come from the whole dose curve; as a rule, active = well fitted curve in either direction with a large enough effect (not every such curve was filed as active); inconclusive = small, poorly fitted or top-dose-only effect, or another doubt; inactive = flat fitted curve, though single readings scatter.",
  "data": [
    {"molecular_target": "Lysosomal acid glucosylceramidase (Homo sapiens) (UniProt P04062)", "sequence (P04062 whole entry, looked up)": "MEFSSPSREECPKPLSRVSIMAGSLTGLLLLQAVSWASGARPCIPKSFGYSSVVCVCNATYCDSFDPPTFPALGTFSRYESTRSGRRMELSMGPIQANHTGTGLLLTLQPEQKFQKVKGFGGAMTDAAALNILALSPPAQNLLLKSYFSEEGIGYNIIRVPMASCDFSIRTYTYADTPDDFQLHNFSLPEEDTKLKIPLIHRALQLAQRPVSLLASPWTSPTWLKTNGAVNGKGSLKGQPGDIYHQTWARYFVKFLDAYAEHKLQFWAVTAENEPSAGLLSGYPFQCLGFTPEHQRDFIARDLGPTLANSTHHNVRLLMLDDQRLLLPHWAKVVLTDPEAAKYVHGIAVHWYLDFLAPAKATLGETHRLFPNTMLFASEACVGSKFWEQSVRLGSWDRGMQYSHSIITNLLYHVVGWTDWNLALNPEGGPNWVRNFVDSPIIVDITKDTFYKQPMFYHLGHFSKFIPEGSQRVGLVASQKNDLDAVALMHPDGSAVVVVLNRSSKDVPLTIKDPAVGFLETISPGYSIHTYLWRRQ", "assay": "Glucocerebrosidase-p2 (AID 348; in the data active = potency below about 10 µM; note: potency is the fitted concentration of half-maximal effect)", "conditions": "purified GBA, blue fluorogenic substrate, 40 min", "summary_of_the_method": "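Compounds titrated from 0.6 nM upwards against 0.2 nM enzyme in pH 5.9 citric acid/KH2PO4, taurocholate, tween-20; blue fluorogenic substrate 80 uM, 40 min room temperature, stopped and read Ex 365/Em 440 for AC50.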", "values": [
      {"smiles": "CCNc1ncc2nc(-c3cn(C)c4ccccc34)c(=O)n(Cc3ccc(F)cc3)c2n1", "Potency": "> 11.4 µM (inactive)"},
      {"smiles": "N#CCCn1c(=O)c(-c2ccccc2)nc2cnc(Nc3ccccc3)nc21", "Potency": "> 11.4 µM (inactive)"},
      {"smiles": "COc1cccc(-c2nccc(NCc3cccnc3)n2)c1", "Potency": "> 11.4 µM (inactive)"},
      {"smiles": "CN(C)c1ncc2nc(-c3cccs3)c(=O)n(-c3ccccc3)c2n1", "Potency": "> 11.4 µM (inactive)"},
      {"smiles": "COc1ccc(-c2nc3cnc(OC)nc3n(C)c2=O)cc1", "Potency": "> 11.4 µM (inactive)"},
      {"smiles": "COc1ncc2nc(-c3cccs3)c(=O)n(Cc3ccc(F)cc3)c2n1", "Potency": "> 11.4 µM (inactive)"},
      {"smiles": "COc1cccc(Cn2c(=O)cnc3cnc(OC)nc32)c1", "Potency": "> 11.4 µM (inactive)"},
      {"smiles": "COCCn1c(=O)c(-c2cccs2)nc2cnc(OC)nc21", "Potency": "> 11.4 µM (inactive)"},
      {"smiles": "COc1ccc(CNc2ccnc(-c3c(C)noc3C)n2)c(OC)c1", "Potency": "> 11.4 µM (inactive)"},
      {"smiles": "COc1cccc(Cn2c(=O)cnc3cnc(OCc4ccccc4)nc32)c1", "Potency": "> 11.4 µM (inactive)"},
      {"smiles": "Cc1cnc(CNc2ncnc3ccc(-c4ccc5c(c4)OCO5)cc23)cn1", "Potency": "> 11.4 µM (inactive)"},
      {"smiles": "CNc1nc(-c2c(C)noc2C)nc2ccccc12", "Potency": "> 11.4 µM (inactive)"},
      {"smiles": "N#Cc1cccc(-c2nccc(NCc3ccccc3)n2)c1", "Potency": "> 11.4 µM (inactive)"},
      {"smiles": "COc1ccccc1CNc1cc(-c2ccccc2C(F)(F)F)ncn1", "Potency": "> 11.4 µM (inactive)"},
      {"smiles": "COc1cccc(Cn2c(=O)c(-c3cccs3)nc3cnc(OCc4ccccc4)nc32)c1", "Potency": "> 11.4 µM (inactive)"},
      {"smiles": "c1ccc(CNc2ncncc2-c2ccc3c(c2)OCO3)cc1", "Potency": "> 11.4 µM (inactive)"},
      {"smiles": "Cc1noc(C)c1-c1nc(Nc2ccc(F)cc2)c2ccccc2n1", "Potency": "> 11.4 µM (inactive)"},
      {"smiles": "COc1ccc(CNc2ccnc(-c3ccccc3OC)n2)c(OC)c1", "Potency": "> 11.4 µM (inactive)"},
      {"smiles": "Cn1c(=O)c(-c2ccc(F)cc2)nc2cnc(N3CCOCC3)nc21", "Potency": "> 11.4 µM (inactive)"},
      {"smiles": "O=c1c(CCc2ccccc2)nc2cnc(N3CCOCC3)nc2n1CCc1ccccc1", "Potency": "> 11.4 µM (inactive)"},
      {"smiles": "N#Cc1ccccc1-c1ccc2ncnc(NC3CC3)c2c1", "Potency": "> 11.4 µM (inactive)"},
      {"smiles": "COc1cccc(Cn2c(=O)c(-c3cccs3)nc3cncnc32)c1", "Potency": "> 11.4 µM (inactive)"},
      {"smiles": "O=c1c(-c2ccc(F)cc2)nc2cncnc2n1-c1ccccc1", "Potency": "> 11.4 µM (inactive)"},
      {"smiles": "O=c1c(-c2ccc(Cl)cc2)nc2cnc(Nc3ccccc3)nc2n1C[C@H]1CCCO1", "Potency": "> 11.4 µM (inactive)"},
      {"smiles": "COc1ccccc1-c1cncnc1NCc1cnc(C)cn1", "Potency": "> 11.4 µM (inactive)"},
      {"smiles": "CN(C)Cc1ccccc1-c1nc(NC2CC2)c2ccccc2n1", "Potency": "> 11.4 µM (inactive)"},
      {"smiles": "CCNc1ncc2nc(-c3ccccc3)c(=O)n(CCOC)c2n1", "Potency": "> 11.4 µM (inactive)"},
      {"smiles": "CN(Cc1ccco1)c1ncnc2ccc(-c3ccccc3C#N)cc12", "Potency": "> 11.4 µM (inactive)"},
      {"smiles": "CCNc1ncc2nc(-c3ccc(F)cc3)c(=O)n(C[C@H]3CCCO3)c2n1", "Potency": "> 11.4 µM (inactive)"},
      {"smiles": "Cc1cnc(CNc2nc(-c3ccccc3C(F)(F)F)nc3ccccc23)cn1", "Potency": "> 11.4 µM (inactive)"},
      {"smiles": "CS(=O)(=O)Nc1cccc(-c2nccc(Nc3ccc(F)cc3)n2)c1", "Potency": "> 11.4 µM (inactive)"},
      {"smiles": "CCNc1ncc2nc(-c3cc(F)cc(F)c3)c(=O)n(CCc3ccccc3)c2n1", "Potency": "> 11.4 µM (inactive)"},
      {"smiles": "COc1cccc(-c2cc(NCc3ccccc3)ncn2)c1", "Potency": "> 11.4 µM (inactive)"},
      {"smiles": "c1ccc(CNc2ncncc2-c2cccnc2)cc1", "Potency": "> 11.4 µM (inactive)"},
      {"smiles": "COc1ccc(-c2nc3cnc(OC)nc3n(CCC#N)c2=O)cc1", "Potency": "> 11.4 µM (inactive)"},
      {"smiles": "N#Cc1cccc(-c2nccc(NCc3cccs3)n2)c1", "Potency": "> 11.4 µM (inactive)"},
      {"smiles": "Cc1ccccc1-c1cncnc1NCc1cccnc1", "Potency": "> 11.4 µM (inactive)"},
      {"smiles": "COc1ccc(Oc2ncc3nc(-c4cn(C)c5ccccc45)c(=O)n(C)c3n2)cc1", "Potency": "> 11.4 µM (inactive)"},
      {"smiles": "CN(C)c1ccc(-c2cncnc2N(C)Cc2ccco2)cc1", "Potency": "> 11.4 µM (inactive)"},
      {"smiles": "COc1ncc2nc(-c3cn(C)c4ccccc34)c(=O)n(CCC#N)c2n1", "Potency": "> 11.4 µM (inactive)"}
    ]},
    {"tested_on": "not listed separately", "assay": "AP1 Signaling Pathway (AID 357);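 note: ME-180 reporter cells stimulated with EGF at its EC50 level; % is set by controls: 0 for no effect and ±100 for the full control effect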", "conditions": "ME-180 AP-1-bla reporter, EGF-induced, beta-lactamase ratio, 5 h; at 7.69 µM (top of the series) unless noted", "summary_of_the_method": "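Titration-series screen for positive or negative modulators of EC50 EGF-induced signaling in ME-180 cells carrying an AP-1-driven beta-lactamase reporter. After 5 hours at 37 degrees Celsius, CCF4 460nm/530nm emission ratio gave %Activity; AC50 values derived.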", "values": [
      {"smiles": "CCNc1ncc2nc(-c3cn(C)c4ccccc34)c(=O)n(Cc3ccc(F)cc3)c2n1", "activity change, negative = inhibition": "-5.76% (inactive)"},
      {"smiles": "N#CCCn1c(=O)c(-c2ccccc2)nc2cnc(Nc3ccccc3)nc21", "activity change, negative = inhibition": "-19.8% (inactive)"},
      {"smiles": "COc1cccc(-c2nccc(NCc3cccnc3)n2)c1", "activity change, negative = inhibition": "-20.9% (inactive)"},
      {"smiles": "CN(C)c1ncc2nc(-c3cccs3)c(=O)n(-c3ccccc3)c2n1", "activity change, negative = inhibition": "-9.21% (inactive)"},
      {"smiles": "COc1ccc(-c2nc3cnc(OC)nc3n(C)c2=O)cc1", "activity change, negative = inhibition": "8.21% (inactive)"},
      {"smiles": "COc1ncc2nc(-c3cccs3)c(=O)n(Cc3ccc(F)cc3)c2n1", "activity change, negative = inhibition": "22.6% (inactive)"},
      {"smiles": "COc1cccc(Cn2c(=O)cnc3cnc(OC)nc32)c1", "activity change, negative = inhibition": "17.7% (inactive)"},
      {"smiles": "COCCn1c(=O)c(-c2cccs2)nc2cnc(OC)nc21", "activity change, negative = inhibition": "6.04% (inactive)"},
      {"smiles": "COc1ccc(CNc2ccnc(-c3c(C)noc3C)n2)c(OC)c1", "activity change, negative = inhibition": "11.5% (inactive)"},
      {"smiles": "COc1cccc(Cn2c(=O)cnc3cnc(OCc4ccccc4)nc32)c1", "activity change, negative = inhibition": "-24.3% (inactive)"},
      {"smiles": "Cc1cnc(CNc2ncnc3ccc(-c4ccc5c(c4)OCO5)cc23)cn1", "activity change, negative = inhibition": "-18.1% (inactive)"},
      {"smiles": "CNc1nc(-c2c(C)noc2C)nc2ccccc12", "activity change, negative = inhibition": "5.72% (inactive)"},
      {"smiles": "N#Cc1cccc(-c2nccc(NCc3ccccc3)n2)c1", "activity change, negative = inhibition": "-20.8% (inactive)"},
      {"smiles": "COc1ccccc1CNc1cc(-c2ccccc2C(F)(F)F)ncn1", "activity change, negative = inhibition": "-11.1% (inactive)"},
      {"smiles": "COc1cccc(Cn2c(=O)c(-c3cccs3)nc3cnc(OCc4ccccc4)nc32)c1", "activity change, negative = inhibition": "27.9% (inactive)"},
      {"smiles": "c1ccc(CNc2ncncc2-c2ccc3c(c2)OCO3)cc1", "activity change, negative = inhibition": "-23.4% (inactive)"},
      {"smiles": "Cc1noc(C)c1-c1nc(Nc2ccc(F)cc2)c2ccccc2n1", "activity change, negative = inhibition": "-5.88% (inactive)"},
      {"smiles": "COc1ccc(CNc2ccnc(-c3ccccc3OC)n2)c(OC)c1", "activity change, negative = inhibition": "3.33% (inactive)"},
      {"smiles": "Cn1c(=O)c(-c2ccc(F)cc2)nc2cnc(N3CCOCC3)nc21", "activity change, negative = inhibition": "14.8% (inactive)"},
      {"smiles": "O=c1c(CCc2ccccc2)nc2cnc(N3CCOCC3)nc2n1CCc1ccccc1", "activity change, negative = inhibition": "0.172% (inactive)"},
      {"smiles": "N#Cc1ccccc1-c1ccc2ncnc(NC3CC3)c2c1", "activity change, negative = inhibition": "-12.1% (inactive)"},
      {"smiles": "COc1cccc(Cn2c(=O)c(-c3cccs3)nc3cncnc32)c1", "activity change, negative = inhibition": "-13.8% (inactive)"},
      {"smiles": "O=c1c(-c2ccc(F)cc2)nc2cncnc2n1-c1ccccc1", "activity change, negative = inhibition": "-2.6% (inactive)"},
      {"smiles": "O=c1c(-c2ccc(Cl)cc2)nc2cnc(Nc3ccccc3)nc2n1C[C@H]1CCCO1", "activity change, negative = inhibition": "-8.65% (inactive)"},
      {"smiles": "COc1ccccc1-c1cncnc1NCc1cnc(C)cn1", "activity change, negative = inhibition": "-7.64% (inactive)"},
      {"smiles": "CN(C)Cc1ccccc1-c1nc(NC2CC2)c2ccccc2n1", "activity change, negative = inhibition": "1.1% (inactive)"},
      {"smiles": "CCNc1ncc2nc(-c3ccccc3)c(=O)n(CCOC)c2n1", "activity change, negative = inhibition": "22.2% (inactive)"},
      {"smiles": "CN(Cc1ccco1)c1ncnc2ccc(-c3ccccc3C#N)cc12", "activity change, negative = inhibition": "-26.1% (inactive)"},
      {"smiles": "CCNc1ncc2nc(-c3ccc(F)cc3)c(=O)n(C[C@H]3CCCO3)c2n1", "activity change, negative = inhibition": "-0.226% (inactive)"},
      {"smiles": "Cc1cnc(CNc2nc(-c3ccccc3C(F)(F)F)nc3ccccc23)cn1", "activity change, negative = inhibition": "-16.3% (inactive)"},
      {"smiles": "CS(=O)(=O)Nc1cccc(-c2nccc(Nc3ccc(F)cc3)n2)c1", "activity change, negative = inhibition": "-12.6% (inactive)"},
      {"smiles": "CCNc1ncc2nc(-c3cc(F)cc(F)c3)c(=O)n(CCc3ccccc3)c2n1", "activity change, negative = inhibition": "109% [activator] (active)"},
      {"smiles": "COc1cccc(-c2cc(NCc3ccccc3)ncn2)c1", "activity change, negative = inhibition": "-18.4% (inactive)"},
      {"smiles": "c1ccc(CNc2ncncc2-c2cccnc2)cc1", "activity change, negative = inhibition": "1.26% (inactive)"},
      {"smiles": "COc1ccc(-c2nc3cnc(OC)nc3n(CCC#N)c2=O)cc1", "activity change, negative = inhibition": "-7.37% (inactive)"},
      {"smiles": "N#Cc1cccc(-c2nccc(NCc3cccs3)n2)c1", "activity change, negative = inhibition": "-27.8% (inactive)"},
      {"smiles": "Cc1ccccc1-c1cncnc1NCc1cccnc1", "activity change, negative = inhibition": "-2.76% (inactive)"},
      {"smiles": "COc1ccc(Oc2ncc3nc(-c4cn(C)c5ccccc45)c(=O)n(C)c3n2)cc1", "activity change, negative = inhibition": "-24.2% (inactive)"},
      {"smiles": "CN(C)c1ccc(-c2cncnc2N(C)Cc2ccco2)cc1", "activity change, negative = inhibition": "-22.2% (inactive)"},
      {"smiles": "COc1ncc2nc(-c3cn(C)c4ccccc34)c(=O)n(CCC#N)c2n1", "activity change, negative = inhibition": "-17.8% (inactive)"}
    ]}
  ]
}
